Reference: the OligoGym collection

The sequences below were run against JOSD1 (assay: pooled miR-30 sensor sort-seq; sequence = guide strand). Conditions: shRNA.

Sequence | sensor-assay potency score (higher = more potent)
TTTAGAAACTTCCTGAGCTCGC | 0.218
TGATGTTTTAGAAACTTCCTGA | 0.299
TTGTGAGGTGTCACCATGGTGT | -0.922
TAGAAACTTCCTGAGCTCGCTC | 0.337
ATCTCTTGCAGCGTATCCCGGG | -0.409
TTTCCCAGCATGCTCTTCTTGT | -0.498
TTGGAGTCGAGGTTGTAGTAGG | -0.655

The sequences below were run against KAAG1 in the same assay as above. Conditions: shRNA.

Sequence | sensor-assay potency score (higher = more potent)
TTTCAGGAGGCGATCCCGCGCC | -0.845
TTTCTCGTTCGTTTCAGGAGGC | 0.381
TCAGTTTCTCGTTCGTTTCAGG | -0.203
AAGAGCGTGCTTGTGTACCGCA | -0.0933
TGGATTCGTCAGTTTCTCGTTC | -0.583
TTCGTCAGTTTCTCGTTCGTTT | -0.143
ATTCGTCAGTTTCTCGTTCGTT | -0.19
TGCTTGTGTACCGCAACGGGGA | -1.14
TCAGCCCGTCGTGAAGAGCGTG | -1.18
TTCTCGTTCGTTTCAGGAGGCG | -0.584
TCGTTTCAGGAGGCGATCCCGC | -1.24
TCTCGTTCGTTTCAGGAGGCGA | -0.839

Each sequence was assayed against KBTBD10 in the same assay as above. Conditions: shRNA.

Sequence | sensor-assay potency score (higher = more potent)
TTTTGCTGGGTAACAATGCTGG | -0.684
TTGCTAGGCAACTAGCTCCTGA | -0.209
TTGTCTAGCACTACCTCCTTTT | -0.574
ATTGTCTAGCACTACCTCCTTT | -0.463
TTGCATACAGAGATCCAGCCAG | -0.134
TTTGCCTGCAACTACATAGATT | -1.51
TGAAGCATAACGTATTTCCTTC | -0.295
TTTATCATCCACCTCTCCCAGA | -0.692
TAGCTCCTGAAGCATAACGTAT | -1.66
TAAGGTAGCATTCATTTTCCGT | -0.0345
TTGTACATTTTTTGTCATCTGT | -0.405
TATGTCATTGACTTCAGTGGGT | 0.618

What follows are sequences tested against KBTBD12 in the same assay as above. Conditions: shRNA.

Sequence | sensor-assay potency score (higher = more potent)
TTCTTCATCAGGAAGATCCATC | -0.961
TACAGCTGTACTGAATCGGTAC | -0.257
TGGTCATCTAGCTACAACCTAC | -1.11
TATATTTTTGACACACACTGAA | 0.336
TTTAATAACACCGACACACTTT | 0.48
TTCTTTGTTATGATTTACCCAT | -0.456
TATGTCTTGATCTGATTCCTGA | 0.119
TTGTAGTGTCTTATTTACCCTA | -0.555
TTATTCAGTAAATTCAAGCTAT | -0.287
